# Screening results: PubChem BioAssay, several laboratories
# Mtb betalactam = beta-lactam sensitization of Mtb H37Rv | AID 434955 | 330,000 tested, 0.27% active | inhibition, % at 25 µM | M. tuberculosis H37Rv growth with meropenem, percent inhibition; call rule not given here;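 further: growth measured after seven days incubation then overnight dye step; 0% = bacteria only wells and 100% = bacteria with antibiotic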
# PfHsp40 rescue = compounds rescuing yeast from Plasmodium falciparum HSP40 toxicity | AID 504582 | S. cerevisiae expressing PfHsp40, growth rescue, ATP luminescence | growth rescue, % at 12.5 µM | 340,000 tested, 0.68% active; in the data active means growth rescue above about 28%, passing the limit was not always enough;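 further: yeast W303a lacking pdr1 and pdr3 grown in galactose medium; growth measured after three days at 30 °C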
# Sa ugtP lethal = growth inhibition of S. aureus ugtP deletion strain. S. aureus RN4220 ugtP deletion, OD600 growth, 16 h. growth inhibition, % (concentration not given with the values). 330,000 tested, 0.54% active. AID 1259309; in the data active means growth inhibition above about 68%;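 further: plate controls were untreated wells for no effect and antibiotic for full effect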
# Mtb BioA inh = blocks M. tuberculosis BioA enzyme activity | purified M. tuberculosis BioA enzyme, plate reader | inhibition, % at 9.99 µM | 360,000 tested, 0.096% active | AID 602481; in the data active means inhibition above about 40%
# RN4220 kill = kills Staphylococcus aureus RN4220. S. aureus RN4220 growth, OD600, 16 h. inhibition, % (concentration not given with the values). 330,000 tested, 0.33% active. AID 1259311; in the data active means inhibition above about 85%;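 further: plate controls were untreated cells for no effect and reference antibiotic for full effect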
# Active calls of the source: *; ? = inconclusive; . = no result shown. Only some compounds are listed: those with a hit (about 0.9% of all), similar ones and a draw of the others.
SMILES,Mtb betalactam,PfHsp40 rescue,Sa ugtP lethal,Mtb BioA inh,RN4220 kill
CC(=O)N1CC[n+]2c(-c3ccc(Cl)cc3)csc21,-1,66*,18,.,0
CCN1C(=O)c2cccc3c(S(=O)(=O)Nc4nc(C)cs4)ccc1c23,-12,1,95*,3,28
O=C(O)CC1SC(=NN=CC2CC=CCC2)NC1=O (stereo not given),.,.,-4,.,3
CCCCCCCCCCCCN1[C@@H](CC(=O)O)c2cc(F)ccc2S1(=O)=O,-8,49*,.,16,.
CC(C)C1S/C(=N/N=C/c2ccco2)NC1=O (stereo not given),12,58*,.,0,.
CN1CCN(c2nc(-c3ccccc3)cc(C(F)(F)F)n2)CC1,0,0,28,3,5
COc1ccc2nc(NC(=O)c3ccc([N+](=O)[O-])o3)sc2c1,100,-1,100*,1,48
COc1nc(SC)nc(Cl)c1Cc1ccc(OC(C)C)cc1,0,-2,92*,.,-7
COc1cnc(-c2ccccn2)nc1Sc1ccccc1,81,268*,7,.,8
CCC(=O)NC(c1ccc(Cl)cc1Cl)c1ccc2cccnc2c1O (stereo not given),25,122*,.,0,.
COc1ccc(NC(=O)c2nc[nH]c2C(=O)N[C@@H](CC(C)C)C(=O)OC(C)(C)C)cc1,19,27*,.,-1,.
CCOc1ccc(NC(=S)NC(=O)/C=C/c2ccc(Br)cc2)c([N+](=O)[O-])c1,3,0,2,-3,6
CCCNC(=O)OCC1OC(CCON=CC(NS(=O)(=O)c2ccc(C)cc2)C(C)C=CCC(=O)OC)C=CC1Oc1ccc(OC)cc1 (stereo not given),.,.,-16,.,8
N#CC1=C(N)Oc2n[nH]c(-c3ccccc3)c2C12C(=O)Nc1ccccc12 (stereo not given),5,-1,-2,0,24
COC(=O)[C@]1(CC(C)C)NC(c2ccc(-c3ccc(C(C)=O)cc3)cc2)C2C(=O)N(C)C(=O)C21 (stereo not given in full),.,.,-11,.,-2
Cc1nc2ccccn2c1C(=O)NN=Cc1ccc([N+](=O)[O-])o1,.,.,82,.,98*
O=C(Nc1nc2cc3c(cc2s1)OCCO3)c1ccc([N+](=O)[O-])o1,?,0,88*,1,21
CCOc1ccc(C(NC(=O)CC)c2c(O)ccc3ccccc23)cc1 (stereo not given),-1,3,14,0,-5
O=S(=O)(c1cccc(C(F)(F)F)c1)N1CCC(CO)(CCCc2ccccc2)CC1,3,55*,-20,0,8
Cc1noc(C)c1NC(=O)N(C)CC1Oc2ccc(NC(=O)NC(C)C)cc2C(=O)N(C(C)CO)CC1C (stereo not given),.,.,3,.,4
CC(C=NNC(=O)c1ccncc1)=Cc1ccc(C(C)C)cc1,.,.,10,.,1
c1ccc(-c2ccc(-n3ccnc3)cc2)cc1,96,1,4,0,5
N#CC(=NNc1cccc(C(F)(F)F)c1)C(=O)c1ccsc1,.,.,97*,.,100*
C#CCOCCOCCOCCNc1nc(N2CCN(C(=O)C(CCC(=O)O)n3cc(C(N)CC(C)C)nn3)CC2)nc(N2CCN(C(=O)C(C(C)CC)n3cc(C(N)COC(=O)C(F)(F)F)nn3)CC2)n1 (stereo not given),.,.,3,.,8
O=C(N1CCN(c2cccc(Cl)c2)CC1)C1(S(=O)(=O)c2ccc(Cl)cc2)CC1,9,83*,-14,.,3
SMILES,Mtb betalactam,PfHsp40 rescue,Sa ugtP lethal,Mtb BioA inh,RN4220 kill
Cc1onc(-c2ccccc2)c1C(=O)NCc1ccc2c(c1)OCO2,-1,0,4,-2,9
CCN1/C(=C/c2ccc3ccccc3[n+]2CCCS(=O)(=O)[O-])C=Cc2cc(C)ccc21,16,-1,5,5,2
COc1cc(C=Nn2cnnc2-n2nc(C)cc2C)cc([N+](=O)[O-])c1O,.,.,8,.,5
CC(C)CC(=O)NC(=S)Nc1ccc(S(=O)(=O)N2CCCC2)cc1,-2,0,87*,.,4
Nc1nnc(SCC(=O)c2ccc([N+](=O)[O-])cc2)s1,-2,0,54,1,95*
Cc1cc(C(C)(C)CC(C)(C)C)ccc1OCCOCC[N+](C)(C)Cc1ccccc1,100,?,100*,15,101*
CC1(C)S[C@@H]2[C@H](NC(=O)[C@H](N)c3ccccc3)C(=O)N2[C@H]1C(=O)O,-6,1,.,-1,.
FC(F)(F)c1ccc(CN2CC3C(c4ccc(Cl)nc4)C4(c5cccnc5)CC3(C4)C2c2ccccc2)cc1 (stereo not given),.,.,2,.,-10
Oc1ccc(Br)cc1-c1nc2cnccn2c1NC1CCCC1,23,9,-20,2,-4
